Source: PubChem BioAssay (EPA / NIEHS)
Calls of active or inactive are those of the source. How the source made its calls: active means hit-call score of the fitted dose curve at least 0.9, where 1 is the maximum; inactive means score below 0.9.

Read-out: Vascular cell adhesion molecule 1 (VCAM1), VCAM1 (gene 7412)
Assay: BSK_4H_VCAM1: BioMAP Diversity Plus: 4H Assay for Vascular cell adhesion molecule 1 (VCAM1) Biomarker Activity (AID 2283033)
Conditions: primary human endothelial cells (HUVEC); actives raise or lower the signal
Procedure: BSK_4H is a cell-based, multiplexed-readout assay that uses umbilical vein endothelium, a human vascular primary cell, with measurements taken at 24 hours after chemical dosing in a 96-well plate.BSK_4H_VCAM1 is an assay component measured in the BSK_4H assay. It measures VCAM-1 antibody related to regulation of gene expression using ELISA technology.Data from the assay component BSK_4H_VCAM1 was analyzed into 1 assay endpoint. This assay endpoint, BSK_4H_VCAM1, was analyzed with bidirectional fitting relative to DMSO as the negative control and baseline of activity. Using a type of binding reporter, gain or loss-of-signal activity can be used to understand changes in the signaling as they relate to the gene VCAM1. Furthermore, this assay endpoint can be referred to as a primary readout, because this assay has produced multiple assay endpoints where this one serves a signaling function. To generalize the intended target to other relatable targets, this assay endpoint is annotated to the cell adhesion molecules intended target family, where the subfamily is Immunoglobulin CAM.
The levels of cell surface (or secreted, indicated by the prefix "s") biomarker endpoints were measured by ELISA. Overt cytotoxicity to cells in confluent adherent cultures (all systems other than the BT system) was assessed by measuring total protein levels using sulforhodamine B (SRB) staining in parallel cultures at the time of biomarker measurements, indicated as SRB endpoints. For proliferation assays for adherent cell types, individual cell types are cultured at sub-confluence and relative cell numbers quantified by SRB staining at time points optimized for each system (48 h: 3C and CASM3C systems; 72 h: BT and HDF3CGF systems; 96 h: SAg system). SRB was performed by staining cells with 0.1% SRB after fixation with 10% TCA and reading wells at 560 nm.Viability and proliferation of PBMC (T cells) was quantified by Alamar Blue reduction for the SAg and BT systems. For PBMC viability (referred to as PBMC Cytotoxicity within the assay endpoint names), cells were plated (75,000/well in a 96-well plate) and then chemical samples added for 1 h before addition of activators, SEB and TSST-1 (20 ng/mL final concentration each). Cells were incubated for 90 h. Then, Alamar Blue (20 uL/well) (Invitrogen, Cat DAL1100) was added for 6 h, and the plates were read with a fluorescence microplate reader at 546/580 nm (excitation/emission). For PBMC proliferation, cells were plated and activated as above but incubated for only 16 h prior to addition of Alamar Blue. Plates were read after 6 h.

SMILES | outcome | AC50
CN(C)C(=S)S | inactive | –
COCC(=O)N(c1c(C)cccc1C)[C@H](C)C(=O)OC | inactive | –
CCCCOC(=O)COC(=O)c1ccccc1C(=O)OCCCC | inactive | –
O=[N+]([O-])c1ccc(Nc2ccccc2)cc1 | inactive | –
Nc1ccc(N)cc1 | inactive | –
CCCCCCCCCCCCN(C)C | inactive | –
CCOP(=O)(OCC)OC(=CCl)c1ccc(Cl)cc1Cl | – | 32 µM (active)
CCOC(=O)C(SP(=S)(OC)OC)c1ccccc1 (stereo not given) | – | 27.1 µM (active)
CC(C)(C)c1cc([N+](=O)[O-])cc(C(C)(C)C)c1O | inactive | –
OC(Cc1ccccc1Cl)(Cn1cncn1)C1(Cl)CC1 (stereo not given) | inactive | –
Nc1c(Oc2ccccc2)cc(O)c2c1C(=O)c1ccccc1C2=O | inactive | –
CCOP(=S)(OCC)SCS(=O)(=O)C(C)(C)C | inactive | –
O=C(Cc1ccccc1)OCCc1ccccc1 | inactive | –
CC(C)=CC1C(C(=O)OCc2cccc(Oc3ccccc3)c2)C1(C)C (stereo not given) | inactive | –
O=C1C=CC(=O)c2ccccc21 | – | 1.95 µM (active)
Cc1cccc(OP(=O)(Oc2cccc(C)c2)Oc2cccc(C)c2)c1 | inactive | –
N#CCCC(Br)(C#N)CBr (stereo not given) | – | 7.87 µM (active)
CCOP(=O)(OCC)SCCSCC | inactive | –
CC(C)(C)c1ccccc1O | inactive | –
Oc1c(Cl)cc(Cl)cc1Cl | inactive | –

SMILES | outcome | AC50
Clc1cccc(Cl)c1Cl | inactive | –
CC(C)O.CC(C)O.OCCN(CCO)CCO.OCCN(CCO)CCO.[Ti] | inactive | –
Cc1cc(C)cc(C)c1 | inactive | –
CC1(C)[C@H](C(=O)O[C@H](C#N)c2cccc(Oc3ccccc3)c2)[C@@H]1/C=C(\Cl)C(F)(F)F | inactive | –
CCCCCCCCCCCCc1cccc(S(=O)(=O)O)c1 | inactive | –
[Cl][Sn]([c]1ccccc1)([c]1ccccc1)[c]1ccccc1 | – | 0.0783 µM (active)
OCCN(CCO)CCO | inactive | –
O=C(N[C@H]1CN2CCC1CC2)c1ccc2c(c1)OCCO2 | inactive | –
Clc1cccc(Cl)c1 | inactive | –
N#Cc1cccnc1 | inactive | –
c1ccc2sc(SNC3CCCCC3)nc2c1 | inactive | –
CCOC(=O)CCN(SN(C)C(=O)Oc1cccc2c1OC(C)(C)C2)C(C)C | – | 31 µM (active)
CCN(CC)C(=O)C(Cl)=C(C)OP(=O)(OC)OC | inactive | –
Cc1cc(C(C)(C)c2ccc(O)c(C)c2)ccc1O | – | 16.8 µM (active)
Cc1c([N+](=O)[O-])c(C)c([N+](=O)[O-])c(C(C)(C)C)c1[N+](=O)[O-] | inactive | –
Cc1cc(Cl)ccc1N | inactive | –
C#CCOC(=O)/C=C(C)/C=C/CC(C)CCCC(C)C (stereo not given) | – | 26.4 µM (active)
Cc1ccccc1OP(=O)(Oc1ccccc1C)Oc1ccccc1C | – | 7.84 µM (active)
CCOP(=S)(OCC)OP(=S)(OCC)OCC | – | 33 µM (active)
OC(Cc1ccccc1Cl)(Cn1[nH]cnc1=S)C1(Cl)CC1 (stereo not given) | – | 20 µM (active)
